# Assay results as given in PubChem BioAssay (NCI).
# The panel holds about 83,000 compounds, 20% with a hit somewhere; the sample as a whole holds those more often.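 Values shown are percent growth following 48 h exposure of cells in 96-well plates to a single concentration of compound; below 10 was considered active.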 Unmarked numbers belong to inactive results. Activity calls are given as the source filed them.
# Tested on: SK-MEL-28 melanoma
# Test: NCI-60 one-dose screen, 48 h (100 = growth as untreated, 0 = no growth, -100 = all killed)
# Conditions: 10 µM unless noted
# Experimental: Growth inhibition of the SK-MEL-28 human tumor cell line is measured as a screen for anti-cancer activity. Cells are grown in 96 well plates and exposed to the test compound for 48 hours. Compounds are tested at a single concentration, which is 10^-5 M for most compounds. The reported endpoint is percent growth (GI% or GIPRCNT), where numbers from 0 - 100% represent growth inhibition, and numbers from -100% - 0 represent cell death. For example, a value of 40 represents 60% growth inhibition. A value of 0 means no net growth occurred over the course of the experiment. A value of -40 indicates 40% of cells at the beginning of the experiment died by the end of the experiment. A value of -100 means all cells are dead at the end of the experiment.
# NCI-60 Human Tumor Cell Lines Screen was performed using the standard one-dose NCI protocol, which is described in more detail at https://dtp.cancer.gov/discovery_development/nci-60/default.htm.
# Compounds with GIPRCNT values below 10 were considered active. Activity score was based on GIPRCNT using the following formula: […]
# Score is 0 for GIPRCNT values of 100 or above, 50 for GIPRCNT values of 0, and 100 for GIPRCNT values of -100.
row,Structure (SMILES),growth
1,CCCCCCn1c(O)c(N=Nc2nc(-c3cc4ccccc4oc3=O)cs2)c2ccccc21,-39.3% (active)
2,CC1(C)CC[C@]2(C(=O)O)CC[C@]3(C)C(=CCC4[C@@]5(C)C[C@@H](O)[C@@H]6OC(c7ccccc7F)OC[C@@]6(C)C5CC[C@]43C)C2C1 (stereo not given in full),19.7%
3,COc1cc(OC)c2c3nc4cc(C)c(C)cc4nc3n(CCN(C)C)c2c1,66.5%
4,O=C1NC(=O)c2c1c1c3cc(Br)ccc3[nH]c1c1oc3ccc(F)cc3c21,-20.7% (active)
5,CC(=O)OC[C@@]1(C)C2CC[C@]3(C)C(CC=C4C5CC(C)(C)CC[C@]5(C(=O)Nc5ccc(Br)cc5)CC[C@]43C)[C@@]2(C)C[C@@H](OC(C)=O)[C@@H]1OC(C)=O (stereo not given in full),72.3%
6,Cc1ccc(NC(=O)[C@]23CCC(C)(C)CC2C2=CCC4[C@@]5(C)C[C@@H](O)[C@H](O)[C@@](C)(CO)C5CC[C@@]4(C)[C@]2(C)CC3)cc1 (stereo not given in full),47.9%
7,CCCCCCCCOc1cccc(S(=O)(=O)Nc2ccc(C)cc2C(=O)O)c1,106%
8,C=C1CC[C@@H]2[C@]3(C)COC(c4cn[nH]c4-c4cccc(Br)c4)O[C@@H]3CC[C@@]2(C)[C@@H]1C/C=C1/C(=O)OCC1O (stereo not given in full),-76.7% (active)
9,CC1(c2cc3cc(Br)ccc3oc2=O)NC(=O)c2c(/C=C/C(=O)OC3CC4CCC3(C)C4(C)C)cccc2N1 (stereo not given),86.5%
10,Cc1cc2nc3c([nH]c2cc1C)c1ccc(=O)cc1n3CCN(C)C,51.4%
11,Cc1ccc(NC(=O)CN2CCN(c3ncnc4c3cnn4-c3ccccc3)CC2)cc1,86.5%
12,COc1cccc(-c2c(C#N)c(-c3ccc(Cl)cc3)nc3n[nH]c(-c4ccc(Cl)cc4)c23)c1,73.6%
13,COc1cc(-c2ccc(/C=N/NC(=O)c3[nH]c4ccc(Br)cc4c3-c3ccccc3)s2)cc(OC)c1OC,84.1%
14,CC(C)CCNC(=O)N/C(N)=N/c1nc2ccccc2s1,81.3%
15,O=C(COc1ccc2c(c1)CCCC(=O)N2)NCc1ccccc1,90.4%
16,Cc1c(C(=O)NNC(=O)c2ccc(Cl)cc2)nnn1-c1ccc(Br)cc1,95.7%
17,Cn1cc(-c2cc(N)n3nc(-c4cn(C)c5ccccc45)cc3n2)c2cc(Cl)ccc21,-86.7% (active)
18,S=C(NCCc1ccccc1)Nc1ccc(OCc2nc3ccccc3[nH]2)cc1,110%
19,COc1ccc(C(=O)/C=C/c2ccc(OC)c(OCc3ccccc3)c2)cc1OC,39.8%
20,CCCCNC(=S)Nc1ccc(OCc2nc3ccccc3[nH]2)cc1,88.2%

row,Structure (SMILES),growth
1,COc1ccc2[nH]cc(-c3nnc(N)nc3-c3c[nH]c4ncc(Br)cc34)c2c1,98.9%
2,O=C(CN1C(=O)/C(=C/c2ccccc2Cl)SC1=S)N1CCOCC1,98.8%
3,COc1ccc(C(=O)/C=C/c2ccc3ccccc3c2)cc1S(N)(=O)=O,-41.5% (active)
4,CCCCCCCCc1ccc(C(=O)Nc2ccc(C)cc2C(=O)O)cc1C,109%
5,COc1ccc2c(c1)c(-c1cc3nc(-c4cn(C)c5ncc(Br)cc45)cc(N)n3n1)cn2C,-92.8% (active)
6,COc1c(F)ccc(C(=O)Nc2ccc3nc(NC(=O)C4CCCN(S(=O)(=O)c5cccc(Cl)c5)C4)sc3c2)c1F (stereo not given),92.1%
7,CC(=O)c1cccc(NC(=O)CCC(=O)NS(=O)(=O)c2ccc(C)cc2)c1,108%
8,CCN1C(=O)/C(=N\N=C(/C)c2ccc3c(c2)Nc2ccccc2S3)c2cc(Cl)ccc21,47.2%
9,O=C(COc1ccc(NC(=O)Nc2ccc(Cl)c(Cl)c2)cc1)N=Nc1c(O)[nH]c2ccc(Cl)cc12,-81.4% (active)
10,Cc1cc(=O)oc2cc(OCCOc3ccc(/C=C/C(=O)Nc4ccccc4N)cc3)ccc12,39.9%
11,COc1ccc(C2=NN(c3ccccc3)C(c3ccc(OCc4ccccc4)c(OC)c3)C2)cc1OC (stereo not given),104%
12,S=C(Nc1ccc(OCc2nc3ccccc3[nH]2)cc1)NC1CCCCC1,85.2%
13,O=C(NNc1nc2cc(F)ccc2n2c(CN3CCCCC3)ccc12)c1cnccn1,-57.4% (active)
14,CC(=O)Nc1cccc(Nc2nc(N[C@H]3CCCc4ccccc43)c3ccccc3n2)c1,104%
15,CN1C(=O)/C(=C/c2ccc(C(=O)Nc3ncc(Cc4ccc(Cl)cc4Cl)s3)cc2)SC1=S,41%
16,NS(=O)(=O)c1ccc(-n2cc(-c3cccc(NC(=O)c4cc(C(F)(F)F)cc(C(F)(F)F)c4)c3)nn2)cc1,81.5%
17,Nc1cc2ccccc2c(=O)n1NC(=O)c1ccc(I)cc1,103%
18,Cn1cc(-c2cc3nc(-c4cn(C)c5ncc(Br)cc45)cc(N)n3n2)c2cc(Cl)ccc21,-90.7% (active)
19,COc1ccc(C(=O)/C=C/c2ccccc2Cl)cc1S(N)(=O)=O,103%
20,O=C(NNc1nc2cc(C(F)(F)F)ccc2n2cccc12)c1cnccn1,-36.8% (active)
